# Records with an inconclusive call do not appear. Calls of active or inactive are those of the source. Rule for the calls, unless noted: active = hit-call score of the fitted dose curve at least 0.9, where 1 is the maximum; inactive = score below 0.9.
# What was measured:
# [1] = ATG_Sox_CIS: Attagene CIS-FACTORIAL HepG2 Assay for human SRY-box transcription factor (SOX) (AID 2282960); details: HepG2 Attagene cis-factorial SOX reporter, mRNA; actives raise or lower the signal
# Method in brief: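 Measures mRNA induction of a SOX1-associated reporter in HepG2 after 24 h dosing. Fluorescently labelled RT-PCR fragments are separated by capillary electrophoresis, and gain or loss relative to DMSO control is fitted.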
# [2] = biological target: Transcription factor Sp1 (Homo sapiens) (UniProt P08047); test: ATG_Sp1_CIS: Attagene CIS-FACTORIAL HepG2 Assay for human Specificity Protein 1 (Sp1) (AID 2282961); details: HepG2 Sp1 cis-reporter transcription, actives raise or lower the signal
# Method in brief: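 Cells: HepG2, transiently transfected with cis-regulated multiplexed reporters. Exposure: 24 h. Detection: reporter transcripts amplified, fluorescently labeled, restriction-digested and sized by capillary electrophoresis. Analysis: bidirectional fit relative to DMSO.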
# [3] = ATG_SREBP_CIS: Attagene CIS-FACTORIAL HepG2 Assay for human Sterol Regulatory Element Binding (SREBP) (AID 2282962); details: HepG2 Attagene cis-factorial SREBP reporter, mRNA; actives raise or lower the signal
# Method in brief: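 Endogenous SREBP activity read as cis-element-driven reporter transcript in transiently transfected HepG2, 24 h post-dosing; quantified via RT-PCR plus capillary electrophoresis of fluorescent fragments. Gain or loss of signal fitted relative to DMSO baseline.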
# [4] = biological target: Signal transducer and activator of transcription 3 (Homo sapiens) (UniProt P40763); test: ATG_STAT3_CIS: Attagene CIS-FACTORIAL HepG2 Assay for human Signal Transducer and Activator of Transcription 3 (STAT3) (AID 2282963); details: HepG2, Attagene cis-factorial STAT3 reporter transcription; actives raise or lower the signal
# Method in brief: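 Cis-factorial format: endogenous transcription factors in HepG2 drive transfected reporter units. After 24 h treatment, reporter RNA was reverse-transcribed, amplified, FAM-labelled and HpaI-digested before CE analysis; activity scored in both directions against DMSO.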
# [5] = ATG_TCF_b_cat_CIS: Attagene CIS-FACTORIAL HepG2 Assay for human T-Cell-Factor with beta-catenin (TCF/b-cat) (AID 2282965); details: HepG2 TCF/beta-catenin cis-reporter transcription, actives raise or lower the signal
# Method in brief: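 Measured: reporter mRNA in HepG2 transiently transfected with cis-promoter reporter units, 24 h after chemical addition. Fitting was bidirectional, DMSO as negative control.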
# [6] = ATG_TAL_CIS: Attagene CIS-FACTORIAL HepG2 Assay for human TAL Basal Promoter (AID 2282966); details: HepG2 Attagene cis-factorial TAL promoter reporter; actives raise or lower the signal;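 note: background control endpoint measuring basal TAL promoter reporter mRNA not a specific factor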
# Method in brief: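 Background-control endpoint: basal TAL promoter reporter transcripts in transiently transfected HepG2, measured 24 h after dosing. Read-out by RT-PCR with fluorescent primer extension and capillary electrophoresis; gain or loss of signal fitted relative to DMSO.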
# [7] = ATG_TGFb_CIS: Attagene CIS-FACTORIAL HepG2 Assay for human Transforming Growth Factor (TGF) (AID 2282967); details: HepG2 Attagene CIS TGFb reporter, mRNA transcription; actives raise or lower the signal
# Method in brief: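 Transcript-level reporter readout: HepG2 transfectants, 24 h exposure, RNA to cDNA, reporter-specific PCR, fluorescent primer extension, capillary sizing against ROX standards. Gain- or loss-of-signal relative to DMSO.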
# [8] = biological target: Estrogen receptor (Homo sapiens) (UniProt P03372); test: ATG_ERa_TRANS: Attagene TRANS-FACTORIAL HepG2 Assay for human Estrogen Receptor alpha (ERa) (AID 2282970; active = hit-call score of the fitted dose curve at least 0.9, where 1 is the maximum); details: HepG2 Attagene TRANS ERa GAL4 reporter, mRNA
# Method in brief: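 Reporter transcripts were measured 24 h after dosing by RT-PCR with fluorescent primer extension and capillary electrophoresis. The system is transiently transfected HepG2 expressing exogenous NR-Gal4 chimeras driving GAL4-UAS reporters; DMSO is the baseline.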
# [9] = biological target: X-box-binding protein 1 (Homo sapiens) (UniProt P17861); test: ATG_Xbp1_CIS: Attagene CIS-FACTORIAL HepG2 Assay for human X-box Binding Protein 1 (XBP1) (AID 2282972); details: HepG2 XBP1 cis-element reporter, Attagene multiplex; actives raise or lower the signal
# Method in brief: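 Reporter transcripts were quantified by RT-PCR with fluorescent primer extension and capillary electrophoresis after 24 h chemical exposure. Cells: transiently transfected HepG2 carrying cis-regulated reporter constructs; data fitted bidirectionally relative to DMSO.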
# [10] = ATG_M_19_TRANS: Attagene TRANS-FACTORIAL HepG2 Assay for M19 Transcription Factor (Internal Marker) (AID 2282974; active = hit-call score of the fitted dose curve at least 0.9, where 1 is the maximum); details: HepG2 Attagene TRANS-FACTORIAL M19 internal marker reporter
# Method in brief: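 Reporter mRNA induction was measured in transfected HepG2 cells 24 h after dosing. Endpoint fitted upward relative to DMSO and serves as a background control within the multiplexed TRANS panel.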
# [11] = ATG_GAL4_TRANS: Attagene TRANS-FACTORIAL HepG2 Assay for GAL4 (Internal Marker) (AID 2282976; active = hit-call score of the fitted dose curve at least 0.9, where 1 is the maximum); details: HepG2 Attagene TRANS GAL4 internal marker reporter
# Method in brief: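 In transfected human HepG2 liver cells dosed 24 h, GAL4 reporter mRNA serves as a baseline marker. Detection by RT-PCR with fluorescent capillary electrophoresis, activity fitted upward relative to DMSO.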
# [12] = biological target: Estrogen-related receptor gamma (Homo sapiens) (UniProt P62508); test: ATG_ERRg_TRANS: Attagene TRANS-FACTORIAL HepG2 Assay for human Estrogen-Related Receptor gamma (ERRg) (AID 2282977; active = hit-call score of the fitted dose curve at least 0.9, where 1 is the maximum;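 note: hits increase reporter signal over DMSO so potencies reflect activators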); details: HepG2 Attagene TRANS reporter, ERRg transactivation
# Method in brief: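 Exogenous NR-Gal4 chimera activity was assessed in HepG2 cells bearing transfected GAL4-UAS reporters. After 24 h dosing, total RNA underwent RT-PCR, fluorescent primer extension and HpaI digestion before capillary electrophoresis, with gain of signal scored against DMSO.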
# [13] = biological target: Glucocorticoid receptor (Homo sapiens) (UniProt P04150); test: ATG_GR_TRANS: Attagene TRANS-FACTORIAL HepG2 Assay for human Glucocorticoid Receptor (GR) (AID 2282978; active = hit-call score of the fitted dose curve at least 0.9, where 1 is the maximum;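 note: activators score as hits since higher reporter transcript over DMSO is fitted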); details: HepG2 Attagene TRANS GR reporter, mRNA transcription
# Method in brief: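 Reporter transcript levels, detected by fluorescence after RT-PCR and capillary electrophoresis, served as the endpoint. HepG2 cells bearing transfected GAL4-UAS reporters responsive to NR-GAL4 chimeras were incubated with compound 24 h; DMSO defined baseline.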
# [14] = biological target: Bile acid receptor (Homo sapiens) (UniProt Q96RI1); test: ATG_FXR_TRANS: Attagene TRANS-FACTORIAL HepG2 Assay for Farnesoid X Receptor (FXR) (AID 2282979; active = hit-call score of the fitted dose curve at least 0.9, where 1 is the maximum;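 note: hits raise reporter mRNA above DMSO so AC50 marks FXR activation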); details: HepG2 Attagene TRANS FXR-GAL4 reporter transcription
# Method in brief: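 Reporter transcripts from transfected HepG2 cells were measured 24 h after dosing, using RT-PCR with capillary electrophoresis of 6-FAM-labelled fragments. The read-out reflects activity of exogenous FXR-Gal4 chimera on GAL4-UAS units, with induction relative to DMSO.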
# [15] = ATG_TA_CIS: Attagene CIS-FACTORIAL HepG2 Assay for human TA Basal Promoter (AID 2282964); details: HepG2 Attagene CIS-factorial TA basal promoter reporter; actives raise or lower the signal
# Method in brief: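 Multiplexed mRNA reporter assay, HepG2, 24 h. Reporter cDNA amplified, 6-FAM primer-extended, HpaI-cut, CE-sized; DMSO = negative control and baseline.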
# [16] = ATG_VDRE_CIS: Attagene CIS-FACTORIAL HepG2 Assay for human Vitamin D Receptor Element (VDRE) (AID 2282968); details: HepG2 VDRE cis-reporter transcription, actives raise or lower the signal
# Method in brief: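 Measures endogenous factor activity through cis-element-driven reporter transcripts in transiently transfected HepG2. Cells are treated 24 h; reporter mRNA is quantified by RT-PCR and capillary electrophoresis; fitting is bidirectional.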
# [17] = biological target: Nuclear receptor subfamily 1 group I member 3 (Homo sapiens) (UniProt Q14994); test: ATG_CAR_TRANS: Attagene TRANS-FACTORIAL HepG2 Assay for human Constitutive Androstane Receptor (CAR) (AID 2282969; active = hit-call score of the fitted dose curve at least 0.9, where 1 is the maximum;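 note: activators raise reporter mRNA above DMSO so AC50 marks induction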); details: HepG2 Attagene TRANS-FACTORIAL CAR reporter
# Method in brief: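 Signal is reporter mRNA induction relative to DMSO, measured 24 h after dosing by RT-PCR with fluorescent primer extension and capillary electrophoresis. Human HepG2 liver cells carried transiently transfected chimeric NR-Gal4/GAL4-UAS reporter constructs.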
# [18] = biological target: Oxysterols receptor LXR-alpha (Homo sapiens) (UniProt Q13133); test: ATG_LXRa_TRANS: Attagene TRANS-FACTORIAL HepG2 Assay for human Liver X Receptor alpha (LXRa) (AID 2282980; active = hit-call score of the fitted dose curve at least 0.9, where 1 is the maximum); details: HepG2 Attagene TRANS reporter, LXRa transactivation
# Method in brief: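 Chemical-induced reporter mRNA measured by RT-PCR with fluorescent labelling and capillary electrophoresis after 24 h dosing of transiently transfected HepG2 cells expressing exogenous NR-Gal4 chimeras; increases scored against DMSO baseline.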
# [19] = biological target: Steroid hormone receptor ERR1 (Homo sapiens) (UniProt P11474); test: ATG_ERRa_TRANS: Attagene TRANS-FACTORIAL HepG2 Assay for human Estrogen-Related Receptor alpha (ERRa) (AID 2282971; active = hit-call score of the fitted dose curve at least 0.9, where 1 is the maximum); details: HepG2 Attagene TRANS reporter, ERRa transactivation
# Method in brief: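 Reporter transcripts from ERRa-Gal4 chimera activity measured in transiently transfected human HepG2 cells 24 hours after dosing, using RT-PCR with 6-FAM primer extension, HpaI digestion and capillary electrophoresis; DMSO is baseline.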
# Sequence of X-box-binding protein 1 (Homo sapiens) (P17861 whole entry, looked up): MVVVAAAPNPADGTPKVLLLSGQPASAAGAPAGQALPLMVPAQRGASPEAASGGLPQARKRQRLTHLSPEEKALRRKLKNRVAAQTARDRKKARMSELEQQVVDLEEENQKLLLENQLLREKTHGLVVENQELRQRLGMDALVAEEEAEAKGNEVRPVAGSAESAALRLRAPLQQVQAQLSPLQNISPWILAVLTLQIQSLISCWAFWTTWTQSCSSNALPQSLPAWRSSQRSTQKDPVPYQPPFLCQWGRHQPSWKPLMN
# Sequence of Estrogen receptor (Homo sapiens) (P03372 whole entry, looked up, the tested form may be a part): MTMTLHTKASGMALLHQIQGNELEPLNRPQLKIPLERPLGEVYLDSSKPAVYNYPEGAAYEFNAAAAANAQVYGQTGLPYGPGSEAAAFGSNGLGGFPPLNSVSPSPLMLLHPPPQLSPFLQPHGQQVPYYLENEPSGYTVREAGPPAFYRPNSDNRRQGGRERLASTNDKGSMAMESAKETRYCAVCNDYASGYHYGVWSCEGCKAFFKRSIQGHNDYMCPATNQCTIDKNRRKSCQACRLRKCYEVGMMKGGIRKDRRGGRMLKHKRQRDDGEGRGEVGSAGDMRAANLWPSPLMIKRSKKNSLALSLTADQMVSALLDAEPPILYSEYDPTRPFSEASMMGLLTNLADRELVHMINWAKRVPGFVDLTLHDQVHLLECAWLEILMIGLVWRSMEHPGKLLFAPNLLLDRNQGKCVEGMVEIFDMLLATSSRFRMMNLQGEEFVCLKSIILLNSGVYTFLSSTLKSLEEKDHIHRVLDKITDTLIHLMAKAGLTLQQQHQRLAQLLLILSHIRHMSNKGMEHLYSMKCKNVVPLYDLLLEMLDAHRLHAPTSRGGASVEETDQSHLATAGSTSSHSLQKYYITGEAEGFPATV
# Sequence of Bile acid receptor (Homo sapiens) (Q96RI1 whole entry, looked up, the tested form may be a part): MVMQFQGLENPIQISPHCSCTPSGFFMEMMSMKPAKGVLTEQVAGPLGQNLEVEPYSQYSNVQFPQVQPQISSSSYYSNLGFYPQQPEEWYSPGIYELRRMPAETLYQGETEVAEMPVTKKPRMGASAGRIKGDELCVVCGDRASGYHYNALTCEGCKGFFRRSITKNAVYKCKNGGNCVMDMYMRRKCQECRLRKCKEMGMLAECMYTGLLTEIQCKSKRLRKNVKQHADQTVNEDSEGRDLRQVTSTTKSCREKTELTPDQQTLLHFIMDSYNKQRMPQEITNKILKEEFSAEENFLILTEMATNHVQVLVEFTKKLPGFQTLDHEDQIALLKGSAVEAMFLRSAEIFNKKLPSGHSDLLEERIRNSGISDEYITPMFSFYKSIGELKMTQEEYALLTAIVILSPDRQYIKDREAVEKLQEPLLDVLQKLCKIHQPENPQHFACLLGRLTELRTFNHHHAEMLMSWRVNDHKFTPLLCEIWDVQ
# Sequence of Nuclear receptor subfamily 1 group I member 3 (Homo sapiens) (Q14994 whole entry, looked up, the tested form may be a part): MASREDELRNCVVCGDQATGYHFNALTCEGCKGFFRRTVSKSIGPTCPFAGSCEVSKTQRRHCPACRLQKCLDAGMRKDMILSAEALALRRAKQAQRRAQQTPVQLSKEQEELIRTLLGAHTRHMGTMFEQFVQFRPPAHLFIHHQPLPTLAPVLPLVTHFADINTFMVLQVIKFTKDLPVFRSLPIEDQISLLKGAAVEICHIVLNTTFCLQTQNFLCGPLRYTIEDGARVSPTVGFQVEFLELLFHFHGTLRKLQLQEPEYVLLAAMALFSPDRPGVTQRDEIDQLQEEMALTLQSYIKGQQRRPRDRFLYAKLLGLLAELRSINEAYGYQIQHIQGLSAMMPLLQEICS
# Sequence of Glucocorticoid receptor (Homo sapiens) (P04150 whole entry, looked up, the tested form may be a part): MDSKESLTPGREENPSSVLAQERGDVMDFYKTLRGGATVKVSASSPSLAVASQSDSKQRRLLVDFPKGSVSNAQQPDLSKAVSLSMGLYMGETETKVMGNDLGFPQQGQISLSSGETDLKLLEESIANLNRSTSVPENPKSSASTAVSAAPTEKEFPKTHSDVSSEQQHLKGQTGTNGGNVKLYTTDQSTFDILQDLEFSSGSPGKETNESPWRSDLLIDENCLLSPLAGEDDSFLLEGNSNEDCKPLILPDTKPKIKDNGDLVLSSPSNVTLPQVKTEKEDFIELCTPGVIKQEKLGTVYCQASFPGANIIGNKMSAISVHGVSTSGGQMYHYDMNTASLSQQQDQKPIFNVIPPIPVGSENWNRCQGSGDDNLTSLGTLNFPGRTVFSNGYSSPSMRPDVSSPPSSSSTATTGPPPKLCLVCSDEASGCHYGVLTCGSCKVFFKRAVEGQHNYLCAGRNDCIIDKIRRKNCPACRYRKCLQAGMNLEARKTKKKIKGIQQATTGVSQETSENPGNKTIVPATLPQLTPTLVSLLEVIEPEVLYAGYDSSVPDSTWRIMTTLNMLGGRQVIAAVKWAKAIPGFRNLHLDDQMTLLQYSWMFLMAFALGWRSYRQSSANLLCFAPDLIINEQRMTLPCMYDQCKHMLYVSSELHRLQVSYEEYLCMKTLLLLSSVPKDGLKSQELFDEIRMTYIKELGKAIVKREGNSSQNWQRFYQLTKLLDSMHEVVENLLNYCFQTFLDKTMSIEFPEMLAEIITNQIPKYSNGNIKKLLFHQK
# Sequence of Transcription factor Sp1 (Homo sapiens) (P08047 whole entry, looked up): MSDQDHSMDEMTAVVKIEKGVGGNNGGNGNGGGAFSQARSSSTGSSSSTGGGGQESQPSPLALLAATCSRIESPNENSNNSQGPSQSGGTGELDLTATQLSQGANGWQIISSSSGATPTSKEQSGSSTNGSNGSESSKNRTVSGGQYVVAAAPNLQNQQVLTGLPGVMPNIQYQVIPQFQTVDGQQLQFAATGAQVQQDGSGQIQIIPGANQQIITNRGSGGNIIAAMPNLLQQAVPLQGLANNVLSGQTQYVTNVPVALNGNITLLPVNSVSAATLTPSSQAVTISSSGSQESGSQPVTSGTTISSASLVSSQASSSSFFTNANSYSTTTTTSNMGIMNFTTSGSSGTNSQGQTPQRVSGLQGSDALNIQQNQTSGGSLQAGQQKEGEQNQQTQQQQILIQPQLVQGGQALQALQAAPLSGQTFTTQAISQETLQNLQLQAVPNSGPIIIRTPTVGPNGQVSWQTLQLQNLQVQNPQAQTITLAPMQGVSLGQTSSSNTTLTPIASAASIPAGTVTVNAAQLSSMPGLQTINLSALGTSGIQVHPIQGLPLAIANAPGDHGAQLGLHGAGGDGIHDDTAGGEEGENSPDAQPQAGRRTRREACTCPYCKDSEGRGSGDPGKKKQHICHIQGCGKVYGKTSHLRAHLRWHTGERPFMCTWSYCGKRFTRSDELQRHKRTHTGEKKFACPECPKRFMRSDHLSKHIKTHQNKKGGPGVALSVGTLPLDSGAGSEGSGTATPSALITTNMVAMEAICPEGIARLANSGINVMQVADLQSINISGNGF
# Sequence of Signal transducer and activator of transcription 3 (Homo sapiens) (P40763 whole entry, looked up): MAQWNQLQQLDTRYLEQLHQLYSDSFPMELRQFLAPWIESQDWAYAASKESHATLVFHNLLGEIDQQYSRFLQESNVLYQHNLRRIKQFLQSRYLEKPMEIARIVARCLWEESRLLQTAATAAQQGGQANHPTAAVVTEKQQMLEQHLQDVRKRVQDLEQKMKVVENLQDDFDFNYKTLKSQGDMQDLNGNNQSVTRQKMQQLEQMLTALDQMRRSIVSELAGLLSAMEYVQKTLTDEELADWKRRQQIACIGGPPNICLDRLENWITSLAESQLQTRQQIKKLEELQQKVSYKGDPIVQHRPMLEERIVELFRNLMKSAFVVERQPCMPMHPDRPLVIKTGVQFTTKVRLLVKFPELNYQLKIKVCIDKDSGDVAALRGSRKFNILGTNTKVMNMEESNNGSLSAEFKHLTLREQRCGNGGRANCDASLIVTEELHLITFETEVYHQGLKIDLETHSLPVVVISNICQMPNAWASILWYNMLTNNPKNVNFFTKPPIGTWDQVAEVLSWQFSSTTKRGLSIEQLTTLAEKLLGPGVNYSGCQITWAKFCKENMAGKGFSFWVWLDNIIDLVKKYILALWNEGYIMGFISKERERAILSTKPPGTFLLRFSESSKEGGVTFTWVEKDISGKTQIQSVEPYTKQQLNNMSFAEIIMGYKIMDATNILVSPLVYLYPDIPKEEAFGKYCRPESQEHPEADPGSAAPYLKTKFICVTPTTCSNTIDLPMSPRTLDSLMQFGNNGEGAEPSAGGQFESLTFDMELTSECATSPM
# Sequence of Oxysterols receptor LXR-alpha (Homo sapiens) (Q13133 whole entry, looked up, the tested form may be a part): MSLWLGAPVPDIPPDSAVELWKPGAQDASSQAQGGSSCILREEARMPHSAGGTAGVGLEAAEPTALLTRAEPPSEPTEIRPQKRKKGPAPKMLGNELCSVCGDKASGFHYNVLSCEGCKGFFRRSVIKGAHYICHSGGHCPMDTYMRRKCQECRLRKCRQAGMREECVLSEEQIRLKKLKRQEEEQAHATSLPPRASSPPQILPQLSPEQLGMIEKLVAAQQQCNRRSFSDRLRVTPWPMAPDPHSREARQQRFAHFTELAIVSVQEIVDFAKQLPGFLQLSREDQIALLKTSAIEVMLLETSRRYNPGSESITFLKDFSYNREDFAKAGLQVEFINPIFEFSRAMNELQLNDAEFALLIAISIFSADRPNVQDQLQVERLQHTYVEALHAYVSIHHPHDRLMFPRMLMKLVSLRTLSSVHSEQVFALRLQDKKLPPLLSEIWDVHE
# Sequence of Estrogen-related receptor gamma (Homo sapiens) (P62508 whole entry, looked up, the tested form may be a part): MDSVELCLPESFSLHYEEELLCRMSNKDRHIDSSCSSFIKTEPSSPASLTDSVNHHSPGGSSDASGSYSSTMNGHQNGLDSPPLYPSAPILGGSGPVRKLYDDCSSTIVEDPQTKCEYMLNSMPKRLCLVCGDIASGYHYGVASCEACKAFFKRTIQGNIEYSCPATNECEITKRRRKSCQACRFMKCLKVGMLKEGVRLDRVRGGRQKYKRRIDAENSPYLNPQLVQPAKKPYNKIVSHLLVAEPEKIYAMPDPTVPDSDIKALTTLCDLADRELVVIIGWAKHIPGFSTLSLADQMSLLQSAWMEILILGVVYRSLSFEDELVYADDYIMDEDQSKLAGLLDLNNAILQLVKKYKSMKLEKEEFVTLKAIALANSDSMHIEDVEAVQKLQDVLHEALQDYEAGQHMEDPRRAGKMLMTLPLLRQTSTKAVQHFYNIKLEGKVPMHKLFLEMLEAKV
structure (smiles),measurement,setting,value
C=CCc1ccccc1O,outcome,[1],inactive
same,outcome,[2],inactive
same,outcome,[3],inactive
same,outcome,[4],inactive
same,outcome,[5],inactive
same,outcome,[6],inactive
same,outcome,[7],inactive
same,AC50,[8],48.6 µM (active)
same,outcome,[9],inactive
same,outcome,[10],inactive
same,outcome,[11],inactive
same,outcome,[12],inactive
same,outcome,[13],inactive
same,outcome,[14],inactive
O=C1C=CC(=O)c2ccccc21,outcome,[1],inactive
same,outcome,[2],inactive
same,outcome,[4],inactive
same,outcome,[15],inactive
same,outcome,[5],inactive
same,outcome,[6],inactive
same,outcome,[7],inactive
same,outcome,[16],inactive
same,outcome,[17],inactive
same,AC50,[8],11.1 µM (active)
same,outcome,[9],inactive
same,outcome,[12],inactive
same,outcome,[13],inactive
same,outcome,[14],inactive
same,outcome,[18],inactive
Nc1cccnc1,outcome,[1],inactive
same,outcome,[2],inactive
same,outcome,[4],inactive
same,outcome,[15],inactive
same,outcome,[5],inactive
same,outcome,[6],inactive
same,outcome,[7],inactive
same,AC50,[16],50.1 µM (active)
same,outcome,[17],inactive
same,outcome,[9],inactive
N#CCCC(Br)(C#N)CBr (stereo not given),AC50,[1],49.4 µM (active)
same,AC50,[2],49.2 µM (active)
same,outcome,[3],inactive
same,outcome,[4],inactive
same,outcome,[6],inactive
same,outcome,[7],inactive
same,AC50,[16],43.9 µM (active)
same,outcome,[8],inactive
same,outcome,[19],inactive
same,AC50,[9],57.9 µM (active)
same,outcome,[10],inactive
same,outcome,[14],inactive
Cc1ccc(CCl)cc1,outcome,[1],inactive
same,outcome,[2],inactive
same,outcome,[4],inactive
same,outcome,[15],inactive
same,outcome,[5],inactive
same,outcome,[6],inactive
same,outcome,[7],inactive
same,outcome,[16],inactive
same,outcome,[17],inactive
same,outcome,[8],inactive
same,outcome,[19],inactive
same,outcome,[9],inactive
same,outcome,[11],inactive
same,outcome,[13],inactive
same,outcome,[14],inactive
C#CCOC(=O)/C=C(C)/C=C/CC(C)CCCC(C)C (stereo not given),outcome,[1],inactive
same,outcome,[2],inactive
same,outcome,[4],inactive
same,outcome,[15],inactive
same,outcome,[6],inactive
same,outcome,[7],inactive
same,outcome,[16],inactive
same,outcome,[17],inactive
same,outcome,[8],inactive
same,outcome,[9],inactive
same,outcome,[11],inactive
same,outcome,[14],inactive
c1cc[c]([Sb]([c]2ccccc2)[c]2ccccc2)cc1,outcome,[1],inactive
same,outcome,[2],inactive
same,outcome,[4],inactive
same,outcome,[15],inactive
same,outcome,[5],inactive
same,outcome,[6],inactive
same,AC50,[7],41.1 µM (active)
same,outcome,[16],inactive
same,outcome,[17],inactive
same,outcome,[13],inactive
same,outcome,[14],inactive
OCCN(CCO)CCO,outcome,[1],inactive
same,outcome,[2],inactive
same,outcome,[3],inactive
same,outcome,[4],inactive
same,outcome,[5],inactive
same,outcome,[6],inactive
same,outcome,[7],inactive
same,outcome,[11],inactive
same,outcome,[18],inactive
O=C(NC(=O)c1c(F)cccc1F)Nc1cc(Cl)c(F)c(Cl)c1F,outcome,[1],inactive
same,outcome,[2],inactive
same,outcome,[4],inactive
same,outcome,[15],inactive
same,outcome,[5],inactive
same,outcome,[6],inactive
same,outcome,[7],inactive
same,outcome,[17],inactive
same,outcome,[9],inactive
CC(C)(COCC1CO1)COCC1CO1 (stereo not given),outcome,[1],inactive
same,outcome,[2],inactive
same,outcome,[4],inactive
same,outcome,[15],inactive
same,outcome,[5],inactive
same,outcome,[6],inactive
same,outcome,[7],inactive
same,AC50,[16],38.7 µM (active)
same,outcome,[17],inactive
same,outcome,[8],inactive
same,outcome,[9],inactive
same,outcome,[10],inactive
same,outcome,[14],inactive
